Test results: the supplement of paper PMC12494721
Counter-ions that a name gives are not always drawn.

What was measured:
Settings in all cases: incubation time: 27 h, anaerobic, 37 °C;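 for the amine columns active = adjusted P below 0.05 in both replicates with a change the same way and a mean fold change under 0.8 or over 1.25; inactive = the rest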
[1] = system: Clostridium sporogenes DSM 1664; assay: growth (OD595) fold change vs plate DMSO controls (fold change (ratio)); higher = more growth
In short: (§1)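 Growth is calculated as fold change against the median of the DMSO control wells on each plate. Readings at 595 nm from anaerobic mGAM cultures (96-well, 27 h, 37 °C) were blank-subtracted, background-corrected with 20 µM compound solutions in water, and converted to OD by a calibration factor of 5. Fold changes above 1.5 were recorded as NA, and results are means of 2 biological replicates.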

Escherichia coli IAI1 [2] = assay: as above
In short: as §1

[3] = system: Klebsiella aerogenes DSM 30053; assay: as above
In short: as §1

[4] = system: Ruminococcus gnavus DSM 108212; assay: as above
In short: as §1

[5] = system: Klebsiella aerogenes DSM 30053; assay: fold change of Histamine concentration vs plate DMSO controls (fold change (ratio)); higher = more amine produced, active = hit call of the paper (significant change in both replicates, either direction)
In short: (§2)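 Amine values are fold changes relative to DMSO-only wells on the same plate. They derive from 27 h, 37 °C anaerobic mGAM cultures of four gut bacterial strains in 80 µL wells, dosed at 20 µM final, or 50 µM final for sweeteners. Extraction of the whole culture, LC–triple-quadrupole MS in dynamic MRM mode, external calibration curves and within-batch drift correction were used, with 2 biological replicates averaged.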

[6] = system: Clostridium sporogenes DSM 1664; assay: fold change of Tryptamine concentration vs plate DMSO controls (fold change (ratio)); higher = more amine produced, active = hit call of the paper (significant change in both replicates, either direction)
In short: as §2

[7] = system: Ruminococcus gnavus DSM 108212; assay: as above
In short: as §2

Escherichia coli IAI1 [8] = assay: fold change of Putrescine concentration vs plate DMSO controls (fold change (ratio)); higher = more amine produced, active = hit call of the paper (significant change in both replicates, either direction)
In short: as §2

[9] = system: Klebsiella aerogenes DSM 30053; assay: as above
In short: as §2

Escherichia coli IAI1 [10] = assay: fold change of Cadaverine concentration vs plate DMSO controls (fold change (ratio)); higher = more amine produced, active = hit call of the paper (significant change in both replicates, either direction)
In short: as §2

[11] = system: Klebsiella aerogenes DSM 30053; assay: as above
In short: as §2

[12] = system: Ruminococcus gnavus DSM 108212; assay: fold change of 2-Phenylethylamine concentration vs plate DMSO controls (fold change (ratio)); higher = more amine produced, active = hit call of the paper (significant change in both replicates, either direction)
In short: as §2

SMILES	growth [1]	growth (Escherichia coli IAI1 [2])	growth [3]	growth [4]	fold change of Histamine concentration [5]	fold change of Tryptamine concentration [6]	fold change of Tryptamine concentration [7]	fold change of Putrescine concentration (Escherichia coli IAI1 [8])	fold change of Putrescine concentration [9]	fold change of Cadaverine concentration (Escherichia coli IAI1 [10])	fold change of Cadaverine concentration [11]	fold change of 2-Phenylethylamine concentration [12]
C[N+](C)(C)CCCCCC[N+](C)(C)C [Hexamethonium dibromide dihydrate] (20 µM)	0.959	0.998	1	0.892	1.02 (inactive)	1.02 (inactive)	1.03 (inactive)	1.04 (inactive)	0.982 (inactive)	0.984 (inactive)	1 (inactive)	1.01 (inactive)
NCCc1ccc(O)c(O)c1 [Dopamine hydrochloride] (20 µM)	0.979	1.06	1.03	0.996	1.06 (inactive)	0.994 (inactive)	1.03 (inactive)	0.967 (inactive)	0.996 (inactive)	0.959 (inactive)	0.987 (inactive)	1.05 (inactive)
COC(=O)C1=C(C)NC(C)=C(C(=O)OCCN2CCN(C(c3ccccc3)c3ccccc3)CC2)C1c1cccc([N+](=O)[O-])c1 (stereo not given) [Manidipine Dihydrochloride] (20 µM)	0.816	1.01	1	0.934	1 (inactive)	0.799 (inactive)	0.848 (inactive)	0.983 (inactive)	1 (inactive)	1.01 (inactive)	0.997 (inactive)	0.9 (inactive)
CNC(=O)c1c(I)c(C(=O)NCC(=O)Nc2c(I)c(C(=O)O)c(I)c(C(=O)NCCO)c2I)c(I)c(N(C)C(C)=O)c1I [Ioxaglic acid] (20 µM)	1.16	1.08	1.09	1.02	1.01 (inactive)	0.978 (inactive)	1.01 (inactive)	1.05 (inactive)	1.06 (inactive)	1 (inactive)	1.04 (inactive)	0.982 (inactive)
COCCCOc1ccnc(C[S+]([O-])c2nc3ccccc3[nH]2)c1C (stereo not given) [Rabeprazole sodium salt] (20 µM)	1.24	0.993	1.03	1.26	0.965 (inactive)	1.09 (inactive)	1.15 (inactive)	0.886 (inactive)	0.95 (inactive)	0.955 (inactive)	1.03 (inactive)	1.23 (inactive)
CC(N)(Cc1ccc(O)c(O)c1)C(=O)O (stereo not given) [(L) Methyldopa] (20 µM)	0.936	0.99	1	0.89	1.06 (inactive)	1 (inactive)	1.11 (inactive)	0.882 (inactive)	1.06 (inactive)	0.965 (inactive)	1.07 (inactive)	1.26 (active)
Cc1c(Nc2ncccc2C(=O)O)cccc1C(F)(F)F [Flunixin meglumine] (20 µM)	0.944	1.04	1.05	1.15	0.909 (inactive)	1.03 (inactive)	0.992 (inactive)	1.07 (inactive)	0.959 (inactive)	1.01 (inactive)	1 (inactive)	1.02 (inactive)
CCOC(=O)[C@H](CCc1ccccc1)N[C@@H](C)C(=O)N1[C@H](C(=O)O)C[C@H]2CCCC[C@@H]21 [Trandolapril] (20 µM)	0.941	1.05	1.02	1.01	0.994 (inactive)	0.989 (inactive)	1.02 (inactive)	1.08 (inactive)	1 (inactive)	0.978 (inactive)	0.991 (inactive)	1.02 (inactive)
COc1ccc(Cl)cc1C(=O)NCCc1ccc(S(=O)(=O)NC(=O)NC2CCCCC2)cc1 [Glibenclamide] (20 µM)	1.19	1	1.04	1.04	0.91 (inactive)	1.03 (inactive)	1.06 (inactive)	0.96 (inactive)	0.964 (inactive)	0.909 (inactive)	1.03 (inactive)	1.09 (inactive)
CN1CCN(c2c(F)cc3c(=O)c(C(=O)O)cn4c3c2OCN4C)CC1 [Marbofloxacin] (20 µM)	0.0155	0.0185	0.139	1.36	0.107 (active)	0.0554 (active)	0.992 (inactive)	0.616 (active)	0.607 (active)	0.231 (active)	0.932 (inactive)	1.04 (inactive)
OCc1cc(C(O)CNCCCCCCOCCCCc2ccccc2)ccc1O (stereo not given) [Salmeterol] (20 µM)	1.17	1.02	1	0.975	1.04 (inactive)	1.04 (inactive)	0.936 (inactive)	1.07 (inactive)	0.975 (inactive)	1.02 (inactive)	0.986 (inactive)	0.981 (inactive)
NCCCC[C@H](N[C@@H](CCc1ccccc1)C(=O)O)C(=O)N1CCC[C@H]1C(=O)O [Lisinopril] (20 µM)	1.04	1.03	1.14	0.922	0.911 (inactive)	0.958 (inactive)	0.981 (inactive)	0.998 (inactive)	0.988 (inactive)	1.04 (inactive)	1.02 (inactive)	0.943 (inactive)
CC[C@H](C)C(=O)O[C@H]1CCC=C2C=C[C@H](C)[C@H](CC[C@@H]3C[C@@H](O)CC(=O)O3)[C@H]21 [Mevastatin] (20 µM)	1.15	1	1.01	1.02	0.995 (inactive)	0.988 (inactive)	1.02 (inactive)	0.998 (inactive)	1 (inactive)	1.07 (inactive)	0.998 (inactive)	1.04 (inactive)
Cc1cc(C)nc(NS(=O)(=O)c2ccc(N)cc2)n1 [Sulfamethazine sodium salt] (20 µM)	1.01	0.957	0.984	0.999	1.06 (inactive)	1.06 (inactive)	1.04 (inactive)	0.93 (inactive)	1.03 (inactive)	0.986 (inactive)	0.995 (inactive)	1.07 (inactive)
CC(=O)O[C@]1(C(C)=O)CC[C@H]2[C@@H]3C=C(C)C4=CC(=O)CC[C@]4(C)[C@H]3CC[C@@]21C [Megestrol acetate] (20 µM)	1.03	1.1	0.998	1.07	0.981 (inactive)	1.05 (inactive)	1.04 (inactive)	1.2 (inactive)	0.971 (inactive)	0.982 (inactive)	1.01 (inactive)	1.04 (inactive)
C=CCOC(Cn1ccnc1)c1ccc(Cl)cc1Cl (stereo not given) [Enilconazole] (20 µM)	1.05	0.989	0.991	0.919	0.966 (inactive)	1.19 (inactive)	1.15 (inactive)	0.862 (inactive)	1.01 (inactive)	0.939 (inactive)	1.13 (inactive)	1.56 (active)
CNCC(O)c1ccc(O)c(O)c1 (stereo not given) [Racepinephrine hydrochloride] (20 µM)	1.15	1.07	1.27	1.24	0.938 (inactive)	1.05 (inactive)	1.05 (inactive)	1.01 (inactive)	1.02 (inactive)	0.94 (inactive)	1.03 (inactive)	1.05 (inactive)
S=C([S-])NCCNC(=S)[S-].S=C([S-])NCCNC(=S)[S-].[Mn+2].[Zn+2] (20 µM)	0.889	0.959	0.994	1.01	0.985 (inactive)	1.14 (inactive)	1.12 (inactive)	1.02 (inactive)	0.852 (inactive)	0.85 (inactive)	1.07 (inactive)	1.21 (inactive)
O=S(=O)(O)CCS [Coenzyme M] (20 µM)	0.917	1.06	1	1.01	1.12 (inactive)	1.02 (inactive)	0.951 (inactive)	1.03 (inactive)	1.01 (inactive)	0.979 (inactive)	0.986 (inactive)	0.902 (inactive)
O=C(CCCN1CC=C(n2c(=O)[nH]c3ccccc32)CC1)c1ccc(F)cc1 [Droperidol] (20 µM)	1.02	0.959	1.02	0.835	0.994 (inactive)	0.988 (inactive)	0.963 (inactive)	0.977 (inactive)	1.02 (inactive)	1.03 (inactive)	1 (inactive)	0.956 (inactive)
CCCCOC(=O)c1ccc(N)cc1 [Butamben] (20 µM)	1.36	1	1.01	0.962	1 (inactive)	1.04 (inactive)	0.94 (inactive)	0.935 (inactive)	0.988 (inactive)	1.01 (inactive)	0.999 (inactive)	0.915 (inactive)
NC(=O)OCC(O)COc1ccc(Cl)cc1 (stereo not given) [Chlorphensin carbamate] (20 µM)	1.02	1.02	0.951	1.2	0.969 (inactive)	0.996 (inactive)	0.995 (inactive)	1 (inactive)	0.913 (inactive)	0.951 (inactive)	1.02 (inactive)	1.07 (inactive)
CS(=O)(=O)c1ccc(C2=C(c3ccccc3)C(=O)OC2)cc1 [Rofecoxib] (20 µM)	1	0.962	0.973	1.1	0.981 (inactive)	1.2 (inactive)	1.08 (inactive)	1.02 (inactive)	0.99 (inactive)	1.04 (inactive)	1.01 (inactive)	1.07 (inactive)
Nc1nc(=O)n([C@@H]2CS[C@H](CO)O2)cc1F [(-) Emtricitabine] (20 µM)	1.11	0.995	0.981	1.12	1.01 (inactive)	1.03 (inactive)	1.03 (inactive)	1.01 (inactive)	0.985 (inactive)	0.996 (inactive)	0.991 (inactive)	1.06 (inactive)
CC(C)(Oc1ccc(C2CC2(Cl)Cl)cc1)C(=O)O (stereo not given) [Ciprofibrate] (20 µM)	0.861	0.88	0.891	0.992	1.01 (inactive)	1.04 (inactive)	0.951 (inactive)	1.01 (inactive)	1 (inactive)	1.03 (inactive)	0.992 (inactive)	0.949 (inactive)
